Results reported in the GenesisPotency data set.
In all, about 290,000 compounds went through this assay and about 3,000 (1%) were called active. No stated cut-off is given here; in the data, active means inhibition mostly above about 36% (no sharp cut-off); inactive means mostly below about 34%. Only a selection was taken, and actives are over-represented in it overall.

Biological target: T1, Nucleotide-binding oligomerization domain-containing protein 1, Homo sapiens (UniProt Q9Y239)
T1 sequence (whole entry): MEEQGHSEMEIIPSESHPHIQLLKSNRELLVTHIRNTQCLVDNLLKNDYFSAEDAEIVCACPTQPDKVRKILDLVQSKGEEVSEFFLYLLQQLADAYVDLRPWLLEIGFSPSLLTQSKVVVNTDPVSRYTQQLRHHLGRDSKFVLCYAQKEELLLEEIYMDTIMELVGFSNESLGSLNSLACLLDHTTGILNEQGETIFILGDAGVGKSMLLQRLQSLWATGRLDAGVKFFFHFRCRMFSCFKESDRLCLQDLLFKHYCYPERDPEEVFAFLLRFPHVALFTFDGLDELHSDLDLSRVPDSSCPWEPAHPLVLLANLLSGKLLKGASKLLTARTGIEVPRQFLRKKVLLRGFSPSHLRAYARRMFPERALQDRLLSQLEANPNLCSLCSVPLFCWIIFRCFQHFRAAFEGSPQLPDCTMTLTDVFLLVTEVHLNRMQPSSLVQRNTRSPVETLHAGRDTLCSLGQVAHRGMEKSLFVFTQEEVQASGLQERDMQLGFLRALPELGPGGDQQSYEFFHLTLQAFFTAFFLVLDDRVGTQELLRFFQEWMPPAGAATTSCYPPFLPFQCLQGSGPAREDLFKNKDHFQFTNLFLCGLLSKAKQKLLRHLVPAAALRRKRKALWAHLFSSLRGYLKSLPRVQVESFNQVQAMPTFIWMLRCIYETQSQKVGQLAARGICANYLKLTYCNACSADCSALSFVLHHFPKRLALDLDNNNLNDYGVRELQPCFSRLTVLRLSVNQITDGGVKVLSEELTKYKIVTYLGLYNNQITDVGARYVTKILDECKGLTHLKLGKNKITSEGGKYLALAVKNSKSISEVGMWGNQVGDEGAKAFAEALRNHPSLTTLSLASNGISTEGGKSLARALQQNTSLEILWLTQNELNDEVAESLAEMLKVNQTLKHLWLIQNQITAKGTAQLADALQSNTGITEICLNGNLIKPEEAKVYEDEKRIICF
Experiment: inhibition of NOD1-driven NF-kB reporter – cell-based, luminescence, uHTS, primary screen (AID 1578)

outcome, active:
CCCc1cc(=O)n2[nH]cc(-c3ccc(Cl)cc3)c2n1
CCN(CC)S(=O)(=O)c1cccc(NC(=O)Nc2cccc(C(F)(F)F)c2)c1
COc1ccc(CN(C)Cc2nc(Cc3cccc(F)c3)no2)c2cccnc12
Cc1ccc(NC(=O)Nc2nnc(-c3ccncc3)s2)cc1C
O=c1cc(C(F)(F)F)[nH]c2ccc(C(F)(F)F)cc12
Cc1ccc(-n2nc3c(=O)n(C(C)C(=O)NCCC4=CCCCC4)nc(C)c3c2C)cc1 (configuration not stated)
C#Cc1ccc([C@@H]2C=C(C(=O)N3CCN(Cc4ccccc4)CC3)O[C@H](OCCCCO)C2)cc1
Nc1ncc([N+](=O)[O-])c(N2CCCCCC2)n1
Cc1c(C)n(Cc2ccccc2)c2ncnc(Cl)c12
CCOC(=O)N1CCN(C(=O)c2ccc(Cn3c(=S)[nH]c4cc5c(cc4c3=O)OCO5)cc2)CC1
Cc1ccccc1CN1CCc2c(OCC(=O)N3CCCc4ccccc43)cccc2C1=O
Br.CCCCCCCn1c2c(c(=N)c3c1CCC3)CCCC2
Cn1cnnc1Sc1ccc(/C=C/C(=O)c2ccc(O)cc2)cc1[N+](=O)[O-]
CCOc1cc(S(=O)(=O)NCc2ccncc2)ccc1Cl
CN(C)c1ccc(C(=O)Nc2nnc(-c3ccc(Cl)cc3)o2)cc1
O=C(Nc1ccccn1)C1CCN(c2ncnc3c2nc2n3CCCCC2)CC1
Cc1ccc(-c2noc(CCCC(=O)NC3CCCCC3)n2)cc1
CC(Oc1ccc(Br)cc1)c1nc2c3ccccc3nc(=S)n2[nH]1 (configuration not stated)
NS(=O)(=O)c1ccc(Sc2nc3ccccc3s2)c([N+](=O)[O-])c1
Cc1cc(N2CCOCC2)c2c(N)c(Br)cc(C)c2n1
O=C(/C(=C\c1ccccc1)c1nc2ccccc2[nH]1)c1ccc(Cl)cc1
COc1ccc(-c2csc(NC(=O)c3ccccc3NS(=O)(=O)c3ccc(F)c(F)c3)n2)cc1
O=C(N/N=C/c1ccc([N+](=O)[O-])s1)c1cccc(Br)c1
Cc1ccc(Cl)cc1N1CCN(C(=O)CSc2nnc3n2C(C)(C)Cc2ccccc2-3)CC1
Cc1[nH]c(=O)c(C(=O)/C=C/c2ccccc2)c2c1CCCC2
Cc1nn(-c2ccccc2)c(Cl)c1C(=O)N1CCN(c2ncnc3c2cnn3-c2ccccc2)CC1
CC1CCC/C=C/C(=O)c2c(O)cc(O)cc2CC(=O)O1 (configuration not stated)
O=C(NCc1ccco1)c1nc2c(nnn2Cc2ccccc2Cl)c(=O)[nH]1
Cc1ccc(NC(=O)c2ccccc2NS(=O)(=O)c2ccc(Cl)s2)cc1S(=O)(=O)N1CCOCC1
COc1cc(C(=O)N/N=C(\c2ccccc2)c2ccccn2)cc(OC)c1OC
CCS(=O)(=O)c1ncc(Cl)c(C(=O)Nc2ccc(S(=O)(=O)N(C)c3ccccc3)cc2)n1
O=C(N/N=C/c1ccccn1)c1ccc(Cl)c(Cl)c1
CCn1c(Oc2ccccc2F)nc2c1c(=O)n(C)c(=O)n2C
CCS(=O)(=O)c1ncc(Cl)c(C(=O)Nc2ccc(C)cc2)n1
Cc1ccc(C(=O)Nc2ccccc2-c2ccccc2)cc1[N+](=O)[O-]
Br.CCCCCCCCCCn1ccc(=N)cc1
CCCCOC(=O)c1[nH]c2c(c1C)C(=O)CC(c1cc(OC)c(OC)c(OC)c1)C2 (configuration not stated)
COc1cccc(C(=O)Nc2nc(-c3ccccc3)c(-c3ccccc3)o2)c1
O=C(c1ccc(S(=O)(=O)c2cccc(Cl)c2)c([N+](=O)[O-])c1)N1CCN(Cc2ccccc2)CC1
O=C(Nc1ccc(Cl)c(S(=O)(=O)N2CCOCC2)c1)c1ccc(OCC2CCCO2)cc1 (configuration not stated)
O=c1c2cc(Br)ccc2nc(-c2cccc(C(F)(F)F)c2)n1O
COc1ccccc1-c1nnc(SCC(=O)Nc2nc(-c3ccccc3)cs2)n1C
COC(=O)c1sc(NC(=O)c2cc(-c3ccccc3)nc3ccccc23)c(C#N)c1C
CC(=O)Cn1ncc(Br)c(Br)c1=O
C=CCNC(=S)N/N=C(\C)c1ccccn1
Cc1ccc(C(=O)NC2CCCc3c2cnn3-c2ccc(F)cc2F)cn1 (configuration not stated)
Cc1ccc(NC(=O)C2CCCN(c3ncnc4c3nc3n4CCCCC3)C2)nc1 (configuration not stated)
COc1ccccc1C(=O)Nc1nc(-c2ccc(S(=O)(=O)N3CCOCC3)cc2)cs1
CCOC(=O)CC1CCCCN1C(=O)c1cc(COc2cccc3cnccc23)on1 (configuration not stated)
O=C(NCc1cccnc1)/C(=C/c1ccc(-c2ccc(Cl)cc2)o1)S(=O)(=O)c1ccccc1
CC1=C(C(=O)OCc2ccc3c(c2)OCO3)C(c2ccc(F)cc2)NC(=O)N1 (configuration not stated)
O=C(CSc1nnnn1C1CC2CCC1C2)Nc1ccnc2ccccc12 (configuration not stated)
COc1ccc2c(c1OC)C(=O)OC2Nc1nc(-c2ccccc2)cs1 (configuration not stated)
O=C(CCl)N(Cc1cc(=O)[nH]c2ccccc12)c1ccccc1
O=C(OCn1ncc(Br)c(Br)c1=O)c1c(F)cccc1F
N#C/C(=C(/O)COC(=O)CSc1ccc2ccccc2c1)c1nc2ccccc2[nH]1
Cc1cccc2cc(/C=N/NC(=O)c3ccccc3O)c(Cl)nc12
CCN1/C(=C/C=C/C=C/C=C/c2sc3ccccc3[n+]2CC)Sc2ccccc21.[I-]
CC(NC(=O)OCc1ccccc1)C(=O)Oc1cc2oc(=O)cc(-c3ccccc3)c2cc1Cl (configuration not stated)
N#CC1=C(SCC(=O)NC23CC4CC(CC(C4)C2)C3)NC(=O)C(C#N)C12CCCCC2 (configuration not stated)
Cc1[nH]c2ccccc2c1C(=O)CCl
Cc1cc(-c2ccc(C)c(S(=O)(=O)N3CCN(c4ccc(F)cc4)CC3)c2)on1
O=c1c2c(nc3c(-c4ccc(Cl)cc4)c[nH]n13)CCC2
CC(Nc1ncnc2ccccc12)c1ccccc1 (configuration not stated)
Cc1ccc(S(=O)(=O)Nc2nc3ccccc3nc2Nc2cccc(S(=O)(=O)N3CCCC3)c2)cc1
NC(=O)c1sc2nc3c(c(-c4cccs4)c2c1N)CCCCC3
CC(/C=C1\SC(=O)N(CCCC(=O)O)C1=O)=C\c1ccccc1
Cn1c(Sc2ccc(Br)cc2)c(C=O)c2ccccc21
O=[N+]([O-])c1ccc(Oc2ccc(F)cc2)c2ccncc12
COc1ccccc1-c1cc(C(F)(F)F)nc(S(C)(=O)=O)n1
CCCOc1cccc(-c2cc(C(=O)N/N=C/c3ccccn3)c3ccccc3n2)c1
C/C(=N\NC(=O)c1ccc(Cl)c(Cl)c1)c1ccccn1
N#C/C(=C\c1ccc(O)c([N+](=O)[O-])c1)c1nc2ccccc2s1
O=C(c1nnsc1S(=O)(=O)c1ccc(Cl)cc1)N1CCOCC1
c1csc(CCNc2ncnc3sc4c(c23)CCC4)c1
COc1ccc(OC)c(CCNC(=O)C(C)n2nc(C)c3c(C)n(-c4ccc(C)cc4)nc3c2=O)c1 (configuration not stated)
O=C(NCc1cccnc1)/C(=C\c1ccc(-c2cccc(Cl)c2)o1)S(=O)(=O)c1ccccc1
COc1ccc2[nH]c(=O)c3c(c2c1)OC(C)(C)C=C3
Oc1c(I)cc(I)c2cccnc12
Cc1ccc(NC(=O)CSc2nn(-c3ccccc3)c(=S)s2)cc1S(=O)(=O)N(C)C
COc1ccc(-c2cc(C(F)(F)F)nc(S(C)(=O)=O)n2)cc1
O=C(N/N=C(\c1ccccc1)c1cccnc1)c1cccc(F)c1
COc1cccc(C(=O)Oc2c(Br)cc(Br)cc2/C=N/NC(=O)c2cc(C)[nH]n2)c1
O=C(Nc1nc(-c2ccccn2)cs1)c1cc(Cl)ccc1[N+](=O)[O-]
Cc1ccc(C(=O)CN2C(=O)c3ccccc3S2(=O)=O)cc1
c1cc(-c2nnc3sc(C4CCCCC4)nn23)ccn1
COc1ccccc1-c1cc(C(F)(F)F)nc(S(=O)(=O)CCCC(=O)Nc2cccnc2Cl)n1
CC(Oc1ccc(Br)cc1)C(=O)Nc1nc(-c2ccccn2)cs1 (configuration not stated)
Br.CCCCCCCCCn1c2c(c(=N)c3c1CCC3)CCCC2
O=C(NCCc1ccccc1F)c1ccc2c(c1)OCCO2
COc1cccc(CNc2ncnc3cc(Cl)ccc23)c1
O=c1c2c(nc3c(-c4ccc(Cl)cc4)c[nH]n13)CCCC2
CCCCN(CC)S(=O)(=O)c1ccc(C(=O)Nc2nnc(-c3ccccc3Cl)o2)cc1
O=C(Nc1ccccc1Cl)/C(Cl)=C(\Cl)S(=O)c1ccccc1 (configuration not stated)
Cc1ccc(S(=O)(=O)Nc2cccc3cccnc23)c([N+](=O)[O-])c1
CCCCCc1cc(O)c2c(C)cc(=O)oc2c1
CCC(C)Cn1c([O-])cc2nn(-c3nc4ccccc4s3)c(=O)c-2c1C.[Na+] (configuration not stated)
Cc1nc(N)c(C#N)c(-c2cccnc2)c1-c1ccccc1
Cn1c(=O)c(C#N)c(-c2ccc(F)cc2)c2cc(C(=O)c3cc(Cl)cc(Cl)c3O)cnc21
Cc1ccc(CS(=O)(=O)c2ccc(C(=O)N3CCN(c4ccccn4)CC3)cc2[N+](=O)[O-])cc1
O=C(Nc1nnc(SCc2c(Cl)cccc2Cl)s1)c1cccc([N+](=O)[O-])c1
O=C(Nc1nc(-c2ccccn2)cs1)Nc1ccc(F)cc1F
COc1ccc(C(=O)/C=C/C(=O)N(CC(=O)NC2CCCCC2)Cc2ccccc2OC)c(O)c1
Cc1sc2ncnc(Sc3nnnn3-c3ccccc3)c2c1C
COc1ccc(-n2c(C)c(C(C)=O)c3cc(OC(C)=O)ccc32)cc1
C/C(=N\NC(=O)c1ccccc1Cl)c1ccccn1
Cc1cc(Br)ccc1NC(=O)c1cnc(N2CCN(c3ccccn3)CC2)c2ccccc12
